# Measured values reported in PubChem BioAssay (EPA / NIEHS).
# “And” between values parts separate entries of the source, which are not always exact repeats. Equal entries are not always repeated. Inconclusive results are not listed. More than one record can exist for a structure, and the calls need not agree. The source made the active and inactive calls. Rule for the calls, unless noted: active = hit-call score of the fitted dose curve at least 0.9, where 1 is the maximum; inactive = score below 0.9.
# What was measured:
# [1] = CCTE_Shafer_MEA_dev_LDH: CCTE's Lactate Dehydrogenase Assay for Cytotoxicity in the Neural Network Formation Assay, Shafer Lab (AID 2284068; active = hit-call score of the fitted dose curve at least 0.9, where 1 is the maximum;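 note: exposure for twelve days from plating with re-dosing on DIV 5 and 9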)
# Method in brief: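 Cytotoxicity companion to network-formation recordings: rat cortical neurons received compound over 12 days of development, re-dosed at DIV 5 and 9 feeds. Viability was inferred from LDH enzyme activity relative to DMSO.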
# [2] = CCTE_Shafer_MEA_acute_AB: CCTE's Alamar Blue Assay for Cytotoxicity in the Neural Acute Assay, Shafer Lab (AID 2284069; active = hit-call score of the fitted dose curve at least 0.9, where 1 is the maximum;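 note: active compounds lower the viability signal compared with DMSO wells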)
# Method in brief: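 Metabolic activity in chemically exposed rat cortical neurons (MEA cultures, day 13/15 post-plating) measured via CellTiter Blue resazurin reduction, 544/590 nm fluorescence; fitted relative to DMSO, with signal loss indicating reduced viability.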
# [3] = CCTE_Shafer_MEA_dev_AB: CCTE's Alamar Blue Assay for Cytotoxicity in the Neural Network Formation Assay, Shafer Lab (AID 2284083; active = hit-call score of the fitted dose curve at least 0.9, where 1 is the maximum;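 note: twelve days of exposure from plating with re-dosing on DIV 5 and 9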)
# Method in brief: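 Fluorescent resazurin reduction serves as the viability read-out, with DMSO as negative control and baseline. Cells were primary rat cortical neurons grown on MEA plates and dosed from day 0 to day 12, treatment renewed on DIV 5 and 9.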
# [4] = CCTE_Shafer_MEA_acute_LDH: CCTE's Lactate Dehydrogenase Assay for Cytotoxicity in the Neural Acute Assay, Shafer Lab (AID 2284086; active = hit-call score of the fitted dose curve at least 0.9, where 1 is the maximum;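 note: active means LDH release rises above DMSO vehicle level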)
# Method in brief: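 Released lactate dehydrogenase, read at 490 nm, indicated cytotoxicity after acute 40-min compound treatment of rat cortical neuron networks grown on 48-well MEA plates.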
# [5] = CCTE_Shafer_MEA_dev_correlation_coefficient_mean: CCTE's Neural Network Formation Assay for Mean Correlation Coefficient, Shafer Lab (AID 2284093);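 for AC50: well mean pairwise spike train correlation integrated as AUC over recording days 5 to 12; potency fitted for loss of correlation relative to DMSO vehicle wells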
# Method in brief: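 Read-out: well-mean correlation coefficient of spike trains between electrode pairs, collapsed over four recording days as trapezoidal area-under-the-curve. Developing rat cortical neuron networks grown on MEAs received test chemical continuously from plating.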
# [6] = UKN4_HCS_LUHMES_neurite_outgrowth: University of Konstanz (UKN) Leist Lab Neurite Outgrowth Assay in human LUHMES cells (UKN4) (AID 2284206); conditions: actives raise or lower the signal
# Method in brief: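 2-day-differentiated LUHMES, 24 h cpd exposure, live calcein-AM + H-33342 stain, HCS fluorescence imaging of neurite area; DMSO = baseline, bidirectional fit.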
# [7] = IUF_NPC1b_proliferation_BrdU_72hr: Leibniz Research Institute for Environmental Medicine (IUF) 72-hour Neural Progenitor Cell Bromodeoxyuridine (BrdU) Proliferation Assay (NPC1b) (AID 2284207)
# Method in brief: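 hNPC spheres (primary, GW 16-19 fetal cortex), single sphere/well, EGF+FGF medium; 72 h compound, no renewal; BrdU pulse last 16 h; luminescent ELISA; activity vs DMSO baseline; growth-factor withdrawal as positive control.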
# [8] = IUF_NPC1a_proliferation_area_72hr: Leibniz Research Institute for Environmental Medicine (IUF) 72-hour Neural Progenitor Cell Proliferation Area Assay (NPC1a) (AID 2284208)
# Method in brief: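 Spheres of 0.3 mm are plated singly in growth-factor medium and exposed from day 0. After three days at 37C and 5% CO2, sphere area is measured by phase contrast imaging, with activity referenced to DMSO.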
# [9] = CCTE_Mundy_HCI_Cortical_Synap_Neur_Matur_NeuriteSpotCountPerNeuriteLength: CCTE's Synaptogenesis and Neurite Maturation Assay in rat cortical cells for Neurite Spot Count per Neurite Length, Mundy Lab (AID 2284210)
# Method in brief: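 Rat primary cortical cultures, glia arrested with AraC at DIV 5, were dosed with media change at DIV 7 and fixed at DIV 12. Synaptophysin puncta per MAP2-labelled neurite length were quantified by high-content imaging versus DMSO.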
# [10] = CCTE_Mundy_HCI_Cortical_Synap_Neur_Matur_BPCount: CCTE's Synaptogenesis and Neurite Maturation Assay in rat cortical cells for Branch Point Count, Mundy Lab (AID 2284211)
# Method in brief: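 Branch point number is quantified by automated imaging of fluorescently labelled neurites and synapses in rat primary cortical neurons exposed from DIV 7 to DIV 12. Activity is analysed relative to DMSO negative control.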
# [11] = CCTE_Mundy_HCI_Cortical_NOG_NeuriteCount: CCTE's Neurite Outgrowth Assay in rat cortical cells for Neurite Count, Mundy Lab (AID 2284212);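 note: cells fixed about two days after chemical exposure began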
# Method in brief: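 Neurite number per cell from high-content imaging of betaIII-tubulin immunostaining, with Hoechst nuclear counterstain.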
# [12] = CCTE_Mundy_HCI_Cortical_NOG_NeuriteLength: CCTE's Neurite Outgrowth Assay in rat cortical cells for Neurite Length, Mundy Lab (AID 2284213);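 for AC50: neurites imaged about 48 to 50 h after chemical exposure began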
# Method in brief: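 Neurite length was read by high-content imaging of βIII-tubulin-labelled neurites in rat primary cortical cultures. Activity was fitted relative to DMSO.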
# [13] = CCTE_Mundy_HCI_Cortical_Synap_Neur_Matur_NeuriteLength: CCTE's Synaptogenesis and Neurite Maturation Assay in rat cortical cells for Neurite Length, Mundy Lab (AID 2284214)
# Method in brief: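 Neurite length in rat primary cortical cultures is imaged after MAP2, synaptophysin and Hoechst staining. Dosing starts DIV 7, ending DIV 12; DMSO serves as negative control and baseline.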
# [14] = CCTE_Mundy_HCI_Cortical_Synap_Neur_Matur_NeuriteSpotCountPerNeuron: CCTE's Synaptogenesis and Neurite Maturation Assay in rat cortical cells for Neurite Spot Count per Neuron Count, Mundy Lab (AID 2284215)
# Method in brief: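 Rat cortical primary cultures; AraC DIV 5 to arrest glia; dosing + media change DIV 7; fixed DIV 12. Anti-MAP2/anti-synaptophysin, Hoechst nuclei; HCI puncta count per neuron, positive fitting direction vs DMSO.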
# [15] = CCTE_Mundy_HCI_Cortical_Synap_Neur_Matur_SynapseCount: CCTE's Synaptogenesis and Neurite Maturation Assay in rat cortical cells for Synapse Count, Mundy Lab (AID 2284218)
# Method in brief: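 Synapse count per neuron is measured in rat cortical neurons exposed to chemicals between DIV 7 and DIV 12, with glial growth arrested by AraC at DIV 5. Synaptophysin and MAP2 staining is imaged automatically; activity is fitted relative to DMSO.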
# [16] = UKN5_HCS_SBAD2_cell_viability: Viability Assessment in the University of Konstanz (UKN) Leist Lab Neurite Outgrowth Assay in human iPSC-derived immature Dorsal Root Ganglia Neurons (UKN5) (AID 2284056)
# Method in brief: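 iPSC-derived immature peripheral neurons (SBAD2) seeded on Matrigel with CHIR99021, SU5402 and DAPT, dosed 1 h later for 24 h. Viability from Hoechst H-33342 and calcein-AM live staining, high-content imaging; bidirectional fit versus DMSO.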
# [17] = UKN5_HCS_SBAD2_neurite_outgrowth: University of Konstanz (UKN) Leist Lab Neurite Outgrowth Assay in human iPSC-derived immature Dorsal Root Ganglia Neurons (UKN5) (AID 2284070); conditions: actives raise or lower the signal
# Method in brief: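 SBAD2 neurons, 24 h compound treatment, calcein-AM neurite area via HCS imaging; DMSO baseline, gain or loss of signal.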
# [18] = UKN2_HCS_IMR90_neural_migration: University of Konstanz (UKN) Leist Lab Neural Crest Cell Migration Assay in human induced IMR90 Pluripotent Stem Cells (UKN2) (AID 2284204); conditions: actives raise or lower the signal
# Method in brief: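 iPSC-derived IMR90 neural crest cells on PLO/laminin/fibronectin were seeded around silicone stoppers; after stopper removal, migration in N2-S medium with EGF and FGF ran 24 h before 24 h chemical exposure. Calcein-AM/Hoechst high-content imaging; bidirectional fit versus DMSO.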
# [19] = TAMU_PeakParms_SingleDonor1434_Chronotropy: Texas A&M University (TAMU) 1.5-hr Human Induced Pluripotent Stem Cell (iPSC)-derived Cardiomyocytes Calcium (Ca+2) Flux Assay for Cardiotoxicity: Chronotropy (changes in peak frequency) (AID 2284217); conditions: actives raise or lower the signal
# Method in brief: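 Beat frequency of single-donor iPSC cardiomyocytes was recorded through a calcium-sensitive dye 1.5 hours after exposure to four concentrations up to 100 uM. An EC05 point of departure was derived.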
smiles,measurement,setting,value
CCC(C)(C)C(=O)OC1=C(c2ccc(Cl)cc2Cl)C(=O)OC12CCCCC2,outcome,[1],inactive
same,outcome,[2],inactive
same,outcome,[3],inactive
same,outcome,[4],inactive
same,outcome,[5],inactive
same,outcome,[6],inactive
same,outcome,[7],inactive
same,outcome,[8],inactive
same,outcome,[9],inactive
same,outcome,[10],inactive
same,outcome,[11],inactive
same,outcome,[12],inactive
same,outcome,[13],inactive
same,outcome,[14],inactive
same,outcome,[15],inactive
O=C(O)C(F)(F)C(F)(F)C(F)(F)C(F)(F)C(F)(F)C(F)(F)C(F)(F)F,AC50,[16],768 µM (active)
same,outcome,[1],inactive
same,AC50,[17],899 µM (active)
same,outcome,[5],inactive
same,outcome,[18],inactive
same,AC50,[6],78.1 µM (active)
same,AC50,[7],6.45 µM (active) and 11.7 µM (active)
same,outcome,[8],inactive
same,outcome,[9],inactive
same,outcome,[10],inactive
same,outcome,[11],inactive
same,outcome,[12],inactive
same,outcome,[13],inactive
same,outcome,[14],inactive
same,outcome,[15],inactive
CCCN(CCC)c1c([N+](=O)[O-])cc(C(F)(F)F)cc1[N+](=O)[O-],outcome,[2],inactive
same,outcome,[4],inactive
CCCN(CCOc1c(Cl)cc(Cl)cc1Cl)C(=O)n1ccnc1,outcome,[2],inactive
same,outcome,[4],inactive
CC1(c2ccc(Oc3ccccc3)cc2)OC(=O)N(Nc2ccccc2)C1=O (stereo not drawn),AC50,[1],3.28 µM (active)
same,AC50,[3],4.56 µM (active)
same,AC50,[5],1.79 µM (active)
same,outcome,[18],inactive
same,outcome,[7],inactive
same,AC50,[8],39.6 µM (active)
same,AC50,[9],37.6 µM (active)
same,AC50,[10],20.2 µM (active)
same,AC50,[11],55.8 µM (active)
same,AC50,[12],61.3 µM (active)
same,AC50,[13],44.1 µM (active)
same,AC50,[14],24.1 µM (active)
same,AC50,[15],40 µM (active)
COP(=S)(OC)Oc1ccc([N+](=O)[O-])cc1,AC50,[3],24.3 µM (active)
same,AC50,[5],23 µM (active)
same,outcome,[6],inactive
same,outcome,[7],inactive
same,outcome,[8],inactive
same,outcome,[9],inactive
same,outcome,[10],inactive
same,AC50,[11],23.4 µM (active)
same,AC50,[12],23.7 µM (active)
same,AC50,[13],15 µM (active)
same,AC50,[14],15 µM (active)
same,outcome,[15],inactive
N#CN,outcome,[2],inactive
same,outcome,[4],inactive
O=[N+]([O-])/N=C1\NCCN1Cc1ccc(Cl)nc1,outcome,[16],inactive
same,outcome,[1],inactive
same,outcome,[17],inactive
same,outcome,[5],inactive
same,outcome,[18],inactive
same,outcome,[6],inactive
same,outcome,[7],inactive
same,outcome,[8],inactive
same,outcome,[9],inactive
same,outcome,[10],inactive
same,outcome,[11],inactive
same,outcome,[12],inactive
same,outcome,[13],inactive
same,outcome,[14],inactive
same,outcome,[15],inactive
CNC(=O)CSP(=S)(OC)OC,AC50,[1],66.6 µM (active) and 24.2 µM (active)
same,AC50,[3],50 µM (active) and 26.8 µM (active)
same,AC50,[5],50 µM (active) and 15 µM (active)
same,outcome,[7],inactive
same,outcome,[8],inactive
same,outcome,[9],inactive
same,AC50,[10],50 µM (active)
same,outcome,[10],inactive
same,outcome,[11],inactive
same,outcome,[12],inactive
same,AC50,[13],50 µM (active)
same,outcome,[13],inactive
same,AC50,[14],50 µM (active)
same,outcome,[14],inactive
same,AC50,[15],50 µM (active)
same,outcome,[15],inactive
C[C@H]1[C@H](c2ccc(Cl)cc2)SC(=O)N1C(=O)NC1CCCCC1,outcome,[4],inactive
CC[C@H](C)[C@H]1O[C@]2(C=C[C@@H]1C)C[C@@H]1C[C@@H](C/C=C(\C)[C@@H](O[C@H]3C[C@H](OC)[C@@H](O[C@H]4C[C@H](OC)[C@@H](O)[C@H](C)O4)[C@H](C)O3)[C@@H](C)/C=C/C=C3\CO[C@@H]4[C@H](O)C(C)=C[C@@H](C(=O)O1)[C@]34O)O2 (tested in a mixture with another compound),AC50,[1],522 nM (active) and 0.537 nM (active)
same,AC50,[3],7.85 µM (active)
same,outcome,[3],inactive
same,outcome,[4],inactive
same,AC50,[5],89.5 nM (active) and 4.11 nM (active)
same,AC50,[18],3.78 µM (active)
same,AC50,[7],8.2 µM (active)
same,AC50,[8],5.05 µM (active)
same,AC50,[9],2.51 µM (active)
same,AC50,[10],0.896 µM (active)
same,AC50,[11],8.88 µM (active)
same,AC50,[12],8.48 µM (active)
same,AC50,[13],1.08 µM (active)
same,AC50,[14],1.19 µM (active)
same,AC50,[15],1.41 µM (active)
Oc1ccc(Cl)cc1Cc1ccccc1,outcome,[2],inactive
same,outcome,[4],inactive
CN1CSC(=S)N(C)C1,outcome,[19],inactive
N#Cc1c(Cl)c(Cl)c(Cl)c(C#N)c1Cl,outcome,[2],inactive
O=S1OCC2C(CO1)C1(Cl)C(Cl)=C(Cl)C2(Cl)C1(Cl)Cl (stereo not drawn),AC50,[1],8.55 µM (active)
same,outcome,[2],inactive
same,AC50,[3],9.32 µM (active)
same,outcome,[4],inactive
same,AC50,[5],8.13 µM (active)
same,AC50,[18],13.9 µM (active)
same,AC50,[6],16.3 µM (active)
same,outcome,[7],inactive
same,outcome,[8],inactive
same,AC50,[9],22.4 µM (active)
same,AC50,[10],15 µM (active)
same,AC50,[11],22.1 µM (active)
same,AC50,[12],23.8 µM (active)
same,AC50,[14],15 µM (active)
same,AC50,[19],4.73 µM (active)
same,AC50,[15],19.6 µM (active)
